Source: PubChem BioAssay AID651812 (National Center for Advancing Translational Sciences (NCATS), 2012)
About 650 (31%) of roughly 2,100 compounds were called active. About 16% were inconclusive and are not listed. Calls follow the shape of the dose curve; as a rule, active = well fitted inhibition curve with a large enough effect; inconclusive = small, poorly fitted or top-dose-only effect; inactive = flat fitted curve, though single readings scatter. The list shows a part of the results. A call without a number means that no potency is given here.

Assay: qHTS for inhibitors of Vif-A3G interactions: Cherry picks; also: nearly all actives have a fitted effect of over 80% in size
Conditions: HeLa A3G-eYFP + Vif (tagged APOBEC3G with the HIV-1 protein that degrades it), 24 h; Potency: eYFP fluorescence increase; series mostly up to 36.9 µM
Outline: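 HeLa cells stably expressing A3G-eYFP and Vif, cultured overnight then exposed to compounds at several concentrations for 24 hours at 37 C, 5% CO2; cellular yellow fluorescence (488 nm ex, 500-530 nm em) imaged on Acumen, MG132 positive control.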
Potency is read from the fitted curve at half-maximal effect.

Row | SMILES | Potency
1 | CCOc1ccc(S(=O)(=O)N(CC(=O)N/N=C/c2ccc(-c3ccc([N+](=O)[O-])cc3)o2)c2ccccc2)cc1 | inactive
2 | CN(C)c1ccc(/C=C2\C(=N)N3N=C(CC(=O)N4CCCCC4)SC3=NC2=O)cc1 | 18.4 µM (active)
3 | COc1cc(/C=N/NC(=O)c2cc(-c3c(C)nn(-c4ccccc4)c3C)n[nH]2)ccc1O | inactive
4 | O=C1CSC(=S)N1Cc1cccnc1 | 16.4 µM (active)
5 | COc1cc(C2Sc3ccccc3NC3=C2C(=O)OC3)cc(OC)c1OC (stereo not given) | inactive
6 | CCOC(=O)c1c(CC(C)C)csc1/N=C/C1C(=O)CCCC1=O | inactive
7 | CCN(CC)c1ccc(/C=C2\C(=N)N3N=C(CC(=O)N4CCOCC4)SC3=NC2=O)cc1 | 0.177 µM (active)
8 | Cc1cccc(CSc2nc(-c3cccs3)ccc2C#N)c1 | inactive
9 | COc1ccc(NC(=O)c2oc3ccc(S(=O)(=O)N4CCOCC4)cc3c2C)cc1 | inactive
10 | COc1ccc(N(C(=O)C(C)C)S(=O)(=O)c2cccs2)cc1 | inactive
11 | Cc1cc(N(C)C)c(C)cc1/C=C/c1ccnc2ccccc12 | 20.6 µM (active)
12 | O=C(N/N=C/c1cccc2ccccc12)c1n[nH]c2c1CCCC2 | inactive
13 | O=C(NCc1ccccc1)C(=O)NCC1COc2ccccc2O1 (stereo not given) | inactive
14 | CCOc1ccc(NC(=O)N2CC=C(c3c[nH]c4ccccc34)CC2)cc1 | inactive
15 | CCN1CCN(c2c(/C=C3\SC(=S)N(Cc4ccco4)C3=O)c(C)c(C#N)c(=O)n2C)CC1 | 18.4 µM (active)
16 | CCN(CC)c1ccc(/C=N/NC(=O)c2ccco2)cc1 | inactive
17 | COc1ccccc1CNC(=O)c1ccc(Nc2nc3ccccc3n3nnnc23)cc1 | 20.6 µM (active)
18 | COc1cc(C(=O)N/N=C(\C)c2ccccn2)cc(OC)c1OC | inactive
19 | O=[N+]([O-])c1ccccc1C=NNC(=S)NN=Cc1ccccc1[N+](=O)[O-] | inactive
20 | COC(=O)c1cc(NC(=O)c2ccccc2)c(=O)oc1/C=C/Nc1ccc(Oc2ccccc2)cc1 | 11.6 µM (active)
21 | O=[N+]([O-])c1ccccc1SNc1ccccc1 | inactive
22 | O=C1CC(c2cc(Br)ccc2F)c2cc3c(cc2N1)CCC3 (stereo not given) | inactive

Row | SMILES | Potency
23 | NC(=O)C1CCN(c2nc3ccccc3nc2NS(=O)(=O)c2ccc(Br)cc2)CC1 | inactive
24 | O=C(NCc1ccc2c(c1)OCO2)c1cc([N+](=O)[O-])ccc1N1CCOCC1 | inactive
25 | CC(=O)Nc1ccc(S(=O)(=O)N2c3ccccc3C(C)=CC2(C)C)cc1 | inactive
26 | CCN(CC)c1ccc2c(c1)oc(=O)c1c(Cl)cc(=O)oc12 | 23.1 µM (active)
27 | COc1cc2c3nnc(-c4ccc(F)cc4)c-3cn(Cc3ccc(C)cc3)c2cc1OC | 5.59 µM (active)
28 | COc1cc(/C=C2\SC(=S)N(Nc3ncc(C(F)(F)F)cc3Cl)C2=O)ccc1O | 18.4 µM (active)
29 | Nc1ccc2nc(-c3ccccc3)c(-c3ccccc3)nc2c1 | inactive
30 | COc1ccc(-c2ccc3c(c2)S(=O)(=O)c2cccc(C(=O)NCc4cccc(OC(F)(F)F)c4)c2C3=O)cc1OC | 10.3 µM (active)
31 | Nc1cccc(CCc2nc3cc4ccccc4cc3[nH]2)c1 | inactive
32 | COC(=O)CCS(=O)(=O)c1nc(-c2ccccc2)cc(C(F)(F)F)n1 | inactive
33 | COc1cc(/C=C(\C#N)c2nc3ccccc3[nH]2)ccc1OCc1ccccc1F | 18.4 µM (active)
34 | CCCOc1ccc2cc(C(=O)NCc3ccccc3)c(=O)oc2c1 | inactive
35 | O=C(Nc1cc(F)cc(F)c1)c1ccc(NCCc2ccccc2)c([N+](=O)[O-])c1 | 14.6 µM (active)
36 | O=C1NC(c2cccc(Cl)c2)Nc2ccccc21 (stereo not given) | inactive
37 | CCOc1ccc(CN2C(=O)c3ccccc3Sc3ccc(C(=O)O)cc32)cc1 | inactive
38 | CCN1/C(=C\C=C(C(C)=O)C(C)=O)Sc2ccccc21 | 20.6 µM (active)
39 | CC(=O)Nc1ccc(NC(=O)C/C(C)=N/NC(N)=S)cc1 | inactive
40 | COc1cc(C2Nc3ccc4ncccc4c3C3=C2C(=O)CCC3)cc(OC)c1O (stereo not given) | inactive
41 | N#CC1=C(N)Oc2cc(N)ccc2C1c1ccccc1F (stereo not given) | inactive
42 | Cc1ccc(CNC(=O)C2CC(c3cc(C(F)(F)F)cc(C(F)(F)F)c3)=NO2)o1 (stereo not given) | inactive
43 | COc1ccc(C)c(Cn2c(-c3nonc3N)nc3ccccc32)c1 | inactive
44 | CC(=O)Nc1sc(/C(C#N)=C/c2ccc(Cl)c(Cl)c2)nc1-c1ccc(C)cc1 | 5.8 µM (active)

Row | SMILES | Potency
45 | O=C(N/N=C/c1cccc(F)c1)c1cc(-c2ccco2)nc2ccccc12 | inactive
46 | COC(=O)c1sc2cc([N+](=O)[O-])cc(SCC(C)C)c2c1N | 16.4 µM (active)
47 | COc1ccc(NC(=O)c2cc(-c3ccccc3OC)on2)cc1 | inactive
48 | Cc1cccc(OCCOc2ccccc2C=C(C#N)C#N)c1 | inactive
49 | CCOC(=O)c1sc(NC(=S)NC(=O)c2ccco2)nc1C | inactive
50 | O=C(N/N=C/c1ccc2c(c1)OCO2)c1ccc2c(c1)OCCO2 | inactive
51 | CCOC(=O)C1CCCN(C(=O)c2ccc3nc(-c4cccc(OC)c4)oc3c2)C1 (stereo not given) | inactive
52 | O=C1/C(=C/c2ccc([N+](=O)[O-])cc2)Oc2cc(O)ccc21 | inactive
53 | CC1CCN(c2ccc3c(c2)S(=O)(=O)c2cccc(C(=O)NCc4cccc(F)c4)c2C3=O)CC1 | 14 µM (active)
54 | CC[n+]1cc(C)ccc1/C=C/c1ccc(N(C)C)cc1 | 14 µM (active)
55 | O=C(Cc1nc2ccccc2[nH]c1=O)c1ccc(Cl)cc1 | 20.6 µM (active)
56 | CCOc1ccc(C(C)=O)cc1COc1cccnc1[N+](=O)[O-] | inactive
57 | CC[N+](C)(C(=O)O)/C(=C\c1ccccc1)c1ccnc2ccccc12 (stereo not given) | 18.4 µM (active)
58 | Brc1ccc2c(c1)C(c1cccnc1)=NNC(c1cccs1)=N2 | inactive
59 | Cc1noc(C)c1COc1ccc(C(=O)NNC(=O)c2ccccc2)cc1 | inactive
60 | CCc1cccc2c(C(O)c3c[nH]c4ccccc34)c[nH]c12 (stereo not given) | 20.6 µM (active)
61 | CN1CCc2c(sc(NC(=O)CSc3ccc(F)cc3)c2-c2nc3ccccc3s2)C1 | 1.64 µM (active)
62 | Brc1ccc2c(c1)[C@H]1OCC[C@H]1[C@@H](c1cccs1)N2 | inactive
63 | CCn1c2ccccc2c2c3ncc4cccn4c3ccc21 | 23.1 µM (active)
64 | Cc1ccc(S(=O)(=O)N2CCCCC2CCNC(=O)C(=O)NCc2ccco2)cc1 (stereo not given) | inactive
65 | Cc1ccc(N=C2NC(=O)/C(=C/c3cn(C)c4ccccc34)S2)cc1C | 17.7 µM (active)
